Unmarked numbers belong to inactive results. Where a call stands in place of a potency, no number is given. Activity calls are given as the source filed them. The call rests on the fitted dose curve; in most records, active means well fitted curve in the direction sought with a large enough effect in the repeat runs; inconclusive means weak or mixed curves; inactive means flat fitted curve, though single readings scatter.
Experiment: qHTS assay to test for compound auto fluorescence at 460 nm (blue) in HEK293 cells (AID 720678)
Conditions: blue autofluorescence 405/460 nm; series mostly up to 91.3 µM
Procedure, shortened: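 Auto fluorescence in the blue band was quantified as triamterene equivalency. HEK293 cells were seeded at 2,000/well, dosed after a 4-5 hr attachment, and kept overnight at 37C before the 405/460 nm reading.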

Structure (SMILES)	outcome	fluorescence, % of triamterene
CC(C)C[C@H]1C(=O)N2CCC[C@H]2[C@]2(O)O[C@](NC(=O)[C@@H]3C=C4c5cccc6[nH]c(Br)c(c56)C[C@H]4N(C)C3)(C(C)C)C(=O)N12	inactive	–
Cc1[nH]c(C)c(Cl)c(=O)c1Cl	inactive	–
Cc1cccc(Nc2ccccc2)c1	inactive	–
O=C1CCCCCCCCCCCC(=O)OCCO1	inactive	–
COc1cc(Cl)ccc1Oc1ccc(Cl)cc1Cl	inactive	–
CCCCCCCCCCCCCCOS(=O)(=O)O	inactive	–
CCN(CC)CCOC(=O)C(c1ccccc1)C1CCCCC1 (configuration not stated)	inactive	–
Cc1c(N)cccc1[N+](=O)[O-]	inactive	–
CC(C)O.CC(C)O.CCOC(=O)/C=C(\C)O.CCOC(=O)/C=C(\C)O.[Ti]	inactive	–
C#Cc1cccc(Nc2ncnc3cc(OCCOC)c(OCCOC)cc23)c1	inactive	–
O=C(O)C1(C(=O)Nc2ccc(Cl)cc2Cl)CC1	inactive	–
O=C(CS)Nc1ccccc1	inactive	–
CC1CCC(=O)C1=O (configuration not stated)	inactive	–
CCCCCCCC/C=C\CCCCCCCC(=O)OCC	inactive	–
CCc1cc(C2=C(C(=O)O)N(c3ccccc3C(F)(F)F)S(=O)(=O)c3ccccc32)cc2c1OCO2	inactive	–
CCC(C)c1cc(C(C)(C)C)c(O)c(C(C)(C)C)c1 (configuration not stated)	inactive	–
CNCCCCOc1ccccc1Cc1ccccc1	inactive	–
CCOC(=O)COC(=O)c1cc(Oc2ccc(C(F)(F)F)cc2Cl)ccc1[N+](=O)[O-]	inactive	–
Nc1ncn([C@H]2C[C@H](O)[C@@H](CO)O2)c(=O)n1	inactive	–
NC(N)=NCCC[C@H](N)C(=O)O	inactive	–
C=CC(=O)OCCOCCOC(=O)C=C	inactive	–
CN(C)c1ccc(/C=C/c2ccc([N+](=O)[O-])cc2)cc1	–	0.0267% [at 3.72 µM]
O=C(Nc1ccccc1)c1ccccc1O	inactive	–
CN1CCC(=C2c3ccccc3Sc3ccccc32)CC1	inactive	–
C=CCOc1ccccc1OCC(O)CNC(C)C (configuration not stated)	–	0.0129% [at 18.6 µM]
C=CC(=O)OCCOCCOCCOCCOC(=O)C=C	inactive	–
O=C(O)c1nc(Cl)c(Cl)c(Cl)c1Cl	inactive	–
CCO[C@H](Cc1ccc(OCCc2ccc(OS(C)(=O)=O)cc2)cc1)C(=O)O	inactive	–
CCCCCCCCCCCCCCCCOS(=O)(=O)O	inactive	–

Experiment: qHTS assay to test for compound auto fluorescence at 590 nm (red) in HEK293 cells (AID 720679)
Conditions: red autofluorescence 540/590 nm; series mostly up to 91.3 µM
Procedure, shortened: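 Autofluorescence equivalency to Rose Bengal sodium, 540/590nm, in HEK293 cells exposed overnight to 23 nL compound per well.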

Structure (SMILES)	Potency	fluorescence, % of fluorescent control
CC(C)C[C@H]1C(=O)N2CCC[C@H]2[C@]2(O)O[C@](NC(=O)[C@@H]3C=C4c5cccc6[nH]c(Br)c(c56)C[C@H]4N(C)C3)(C(C)C)C(=O)N12	inactive	–
Cc1[nH]c(C)c(Cl)c(=O)c1Cl	inactive	–
CC(C)Nc1ccc(NC(C)C)c2c1C(=O)c1ccccc1C2=O	inactive	–
Cc1cccc(Nc2ccccc2)c1	inactive	–
O=C1CCCCCCCCCCCC(=O)OCCO1	inactive	–
COc1cc(Cl)ccc1Oc1ccc(Cl)cc1Cl	inactive	–
Cc1cccc(C)c1OCC(=O)N[C@@H](Cc1ccccc1)[C@@H](O)C[C@H](Cc1ccccc1)NC(=O)[C@H](C(C)C)N1CCCNC1=O	inactive	–
CCCCCCCCCCCCCCOS(=O)(=O)O	inactive	–
CCN(CC)CCOC(=O)C(c1ccccc1)C1CCCCC1 (configuration not stated)	inactive	–
Cc1c(N)cccc1[N+](=O)[O-]	inactive	–
CC(C)O.CC(C)O.CCOC(=O)/C=C(\C)O.CCOC(=O)/C=C(\C)O.[Ti]	inactive	–
C#Cc1cccc(Nc2ncnc3cc(OCCOC)c(OCCOC)cc23)c1	inactive	–
O=C(O)C1(C(=O)Nc2ccc(Cl)cc2Cl)CC1	inactive	–
O=C(CS)Nc1ccccc1	inactive	–
COc1cc(Cl)c(OC)cc1N	inactive	–
COc1cccc(N(C)C(=S)Oc2ccc3c(c2)CCCC3)n1	inactive	–
CC1CCC(=O)C1=O (configuration not stated)	inactive	–
CC[N+](C)(CC)CCOC(=O)C(O)(c1ccccc1)C1CCCCC1 (configuration not stated)	inactive	–
CCCCCCCC/C=C\CCCCCCCC(=O)OCC	inactive	–

Structure (SMILES)	Potency	fluorescence, % of fluorescent control
O=C(O)CC(=O)C(=O)O	inactive	–
CCc1cc(C2=C(C(=O)O)N(c3ccccc3C(F)(F)F)S(=O)(=O)c3ccccc32)cc2c1OCO2	inactive	–
CCCCNc1ccc(C(=O)OCCOCCOCCOCCOCCOCCOCCOCCOCCOC)cc1	–	0.183% [at 18.6 µM]
CCC(C)c1cc(C(C)(C)C)c(O)c(C(C)(C)C)c1 (configuration not stated)	inactive	–
CNCCCCOc1ccccc1Cc1ccccc1	inactive	–
CCOC(=O)COC(=O)c1cc(Oc2ccc(C(F)(F)F)cc2Cl)ccc1[N+](=O)[O-]	inactive	–
Nc1ncn([C@H]2C[C@H](O)[C@@H](CO)O2)c(=O)n1	inactive	–
NC(N)=NCCC[C@H](N)C(=O)O	inactive	–
C=CC(=O)OCCOCCOC(=O)C=C	inactive	–
CN(C)c1ccc(/C=C/c2ccc([N+](=O)[O-])cc2)cc1	–	0.111% [at 3.72 µM]
CCCCCCCCCCO[C@@H]1O[C@H](CO)[C@@H](O)[C@H](O)[C@H]1O	inactive	–
CCCNCC(O)COc1ccccc1C(=O)CCc1ccccc1 (configuration not stated)	inactive	–
O=C(Nc1ccccc1)c1ccccc1O	inactive	–
CN1CCC(=C2c3ccccc3Sc3ccccc32)CC1	inactive	–
C=CCOc1ccccc1OCC(O)CNC(C)C (configuration not stated)	–	0.157% [at 18.6 µM]
C=CC(=O)OCCOCCOCCOCCOC(=O)C=C	inactive	–
O=C(O)c1nc(Cl)c(Cl)c(Cl)c1Cl	inactive	–
CCO[C@H](Cc1ccc(OCCc2ccc(OS(C)(=O)=O)cc2)cc1)C(=O)O	inactive	–
CCCCCCCCCCCCCCCCOS(=O)(=O)O	inactive	–
